Bioassay records from PubChem.
PTHR1 agonist = agonists of human PTHR1 parathyroid hormone receptor; HEK293 GP2 PTHR1 cells, GloSensor cAMP luminescence, 1 h; Potency, µM (titrated, usually from 115 µM), without a hit: at the highest dose activation, actives largely listed as activators; actives 0.075% (n = 410,000); further: potency means the concentration at half of the fitted maximal effect; nearly all actives have a fitted effect of over 55% in size
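HEK-293-derived GP2 cells expressing PTHR1 and a GloSensor cAMP reporter, 3,000/well, plated overnight, given luciferin plus IBMX (each 0.5 mM as added) for 1 h at 37 °C, then compound for 1 h at 37 °C. Luminescence was read after 15 min at room temperature.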
GRP78 ERSR act = ER stress response induction in glioma | U87-MG GRP78 promoter luciferase reporter, 16 h | AID 602332 | Potency, µM, for the others: top-dose activation, hits mostly activators | actives 0.02% (n = 420,000); further: potency means the concentration at half of the fitted maximal effect; series mostly up to about 76 µM; % of control where 0% means no effect; nearly all actives have a fitted effect of over 35% in size
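Stably transfected U87-MG glioma cells carrying a GRP78-based luciferase sensor; 16 h compound incubation. Luminescence end-point read 10 min after Bright-Glo addition at room temperature.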
hERG WT inh = blocks the wildtype human KCNH2 potassium channel | AID 720551 | activity change, % at 1.84 µM | actives 0.37% (n = 340,000) | U2OS, BacMam KCNH2, thallium flux FluxOr; stronger effect = lower value;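 active means maximum activity change below -70%; inconclusive means maximum activity change between -70% and -50%; inactive means maximum activity change above -50%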; further: on the % scale 0 is the no-effect control and ±100 the full control effect
Target sequence (Q12809 whole entry, looked up): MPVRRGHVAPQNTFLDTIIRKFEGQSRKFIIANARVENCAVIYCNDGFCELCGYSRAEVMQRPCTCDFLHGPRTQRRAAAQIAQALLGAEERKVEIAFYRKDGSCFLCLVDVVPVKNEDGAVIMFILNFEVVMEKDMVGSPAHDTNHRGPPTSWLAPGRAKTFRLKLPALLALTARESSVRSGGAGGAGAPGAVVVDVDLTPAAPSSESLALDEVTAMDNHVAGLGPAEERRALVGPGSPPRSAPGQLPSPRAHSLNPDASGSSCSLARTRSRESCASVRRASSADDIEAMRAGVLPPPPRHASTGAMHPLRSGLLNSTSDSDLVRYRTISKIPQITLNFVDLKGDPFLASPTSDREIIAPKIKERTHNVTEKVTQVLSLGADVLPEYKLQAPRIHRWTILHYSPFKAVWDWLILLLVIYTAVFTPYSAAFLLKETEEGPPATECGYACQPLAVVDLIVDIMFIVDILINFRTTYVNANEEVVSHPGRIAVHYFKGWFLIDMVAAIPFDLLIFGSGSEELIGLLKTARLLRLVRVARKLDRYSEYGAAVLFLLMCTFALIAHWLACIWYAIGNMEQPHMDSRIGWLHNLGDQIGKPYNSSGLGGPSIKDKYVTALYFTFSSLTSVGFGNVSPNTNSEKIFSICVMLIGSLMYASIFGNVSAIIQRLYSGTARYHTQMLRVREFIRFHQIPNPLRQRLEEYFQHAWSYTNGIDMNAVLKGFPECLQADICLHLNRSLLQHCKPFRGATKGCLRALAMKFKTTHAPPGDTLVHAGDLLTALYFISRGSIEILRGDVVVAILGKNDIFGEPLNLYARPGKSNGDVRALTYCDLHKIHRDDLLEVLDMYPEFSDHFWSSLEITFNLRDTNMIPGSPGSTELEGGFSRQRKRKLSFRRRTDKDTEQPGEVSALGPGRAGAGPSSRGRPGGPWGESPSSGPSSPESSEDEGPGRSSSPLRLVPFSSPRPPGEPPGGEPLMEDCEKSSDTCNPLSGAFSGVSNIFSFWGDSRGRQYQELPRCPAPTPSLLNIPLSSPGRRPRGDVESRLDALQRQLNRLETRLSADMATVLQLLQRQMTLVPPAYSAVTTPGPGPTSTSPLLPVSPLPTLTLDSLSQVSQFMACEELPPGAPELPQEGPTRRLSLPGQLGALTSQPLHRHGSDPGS
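U2OS cells transduced with wild-type KCNH2 virus are loaded with FluxOr dye for 45 min, and thallium flux is measured in kinetic reads before and after stimulation buffer. Rate constants are normalized to DMSO controls.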
RXFP1 antagonist = RXFP1 (human) relaxin receptor antagonism | Q9HBX9 | HEK293-RXFP1, relaxin-stimulated cAMP HTRF, 30 min; stronger effect = lower value | activity change, negative = inhibition, % at 57.5 µM | actives 0.59% (n = 350,000);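 active means activity change of -60% or lower, but not beyond a set lower limit; inconclusive means change between -60% and -40%, or beyond the set limit; inactive means change above -40%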; further: on the % scale 0 is the no-effect control and ±100 the full control effect
KCNH2 3.1 block = blocks the human KCNH2 3.1 channel isoform. activity change, % (tested at about 1.8 µM). actives 0.95% (n = 340,000). U2OS KCNH2 3.1, thallium flux FluxOr; stronger effect = lower value;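 active means maximum activity change below -70%; inconclusive means maximum activity change from -70% to -50%; inactive means maximum activity change above -50%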;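 further: thallium influx rate constant from kinetic fluorescence after stimulation buffer; on the % scale 0 is the no-effect control and ±100 the full control effect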
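We transduce U2OS cells with the mutant 3.1 virus, culture them overnight, load FluxOr with Red40 quencher for 45 min, then add stimulation buffer and read kinetically for 2 min to derive a normalized rate constant.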
RXFP1 agonist = RXFP1 (human) receptor agonism; Q9HBX9; HEK293T-RXFP1 cAMP TR-FRET, 30 min; response scale: percent of porcine relaxin response, buffer zero; Potency, µM (top dose mostly 57.5 µM), for inactives: top-dose activation, most hits filed as activators; actives 0.3% (n = 370,000); further: potency means the concentration at half of the fitted maximal effect; on the % scale 0 is the no-effect control and ±100 the full control effect; nearly all actives have a fitted effect of over 60% in size
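HEK293T cells stably expressing RXFP1 were pretreated with the PDE4 inhibitor Ro 20174, exposed to compounds for 30 min at 37C, lysed, and cAMP was read by TR-FRET. Data normalized to buffer (basal) and 29 nM porcine relaxin (100%).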
* hit, by the source's call; i = inactive; ? = inconclusive; / = not tested or not shown; [ ] = remark or other dose. Hits are enriched below; roughly 1.4% of the tested compounds scored in any of these assays. Unless noted, the call rests on the fitted dose curve; in most records, active means well fitted curve in the direction sought with a large enough effect; inconclusive means small, poorly fitted or top-dose-only effect, or another doubt; inactive means no such curve, though single readings can be large; an effect the other way counts as inactive or inconclusive.

SMILES | PTHR1 agonist | GRP78 ERSR act | hERG WT inh | RXFP1 antagonist | KCNH2 3.1 block | RXFP1 agonist
O=C(Cn1c(C(=O)N2CCc3ccccc3C2)cc2sccc21)c1ccccc1 | 22.4µM* | -2.8% | 16.3 | -2.1 | -49.8 | 0.5%
COC(=O)c1sccc1NC(=S)N(C)C1CCCCC1 | -5.6% | -6.1% | 3.0 | -39.7 | 12.5 | 1.0%
OCCC1CN(Cc2ccc(F)cc2)CCN1CCCc1ccccc1 (stereo unspecified) | 6.0% | -5.5% | 39.8 | -5.9 | ? | 1.4%
COc1ccc(CNC(=O)[C@@H](NC(=O)C2CCN(S(=O)(=O)c3ccc(C)cc3)CC2)C(C)C)cc1OC | i | -0.9% | -12.3 | 2.5 | -74.5* | -0.2%
C=C(C)C(=O)Nc1cccc(C2=NOC3(C2)C[C@H](C(N)=O)N(C(=O)COc2ccc(Cl)cc2)C3)c1 (stereo partly specified) | -2.7% | -1.0% | -26.5 | / | 14.8 | 0.0%
Cc1ccc(C(=O)N/C(=C/c2ccc(F)cc2)C(=O)NCc2ccncc2)cc1 | -18.8% | -3.4% | ? | 19.8 | -90.0* | 1.0%
Cc1cc(S(=O)(=O)N2CCC(N3CCCCC3)CC2)ccc1-n1cnnn1 | -2.0% | -3.4% | 28.7 | 1.2 | 2.7 | 0.9%
O=S(=O)(Nc1ncn[nH]1)c1ccc(Cl)cc1 | -14.8% | -1.4% | -19.3 | 2.7 | -85.0* | 1.2%
COc1ccc(CCNCC(=O)Nc2ccc(C)c(S(=O)(=O)N(C)C)c2)cc1OC | 6.5% | -4.8% | -1.1 | 9.4 | 1.7 | 5.8%
CN(C)CCNC(=O)/C(=C/c1ccc(-c2ccc(Cl)cc2)o1)NC(=O)c1ccccc1 | i | -7.0% | -6.6 | -31.3 | -91.2* | -0.8%
Cc1c(CN2CCCC(CO)(Cc3cccc(Cl)c3)C2)cnn1C (stereo unspecified) | i | -1.7% | 2.0 | -0.5 | -15.6 | -1.8%
CCN(CC)S(=O)(=O)c1ccc2c(c1)N(CC(=O)Nc1cccnc1Cl)C(=O)CO2 | i | -1.5% | -5.2 | 7.8 | -2.1 | 12.6µM*
CC(C)(C)[C@H]1CCC(=O)N([C@H](CSc2ccccc2)Cc2ccccc2)CC1 | -45.1% | -1.0% | -4.1 | / | -5.4 | 2.8%
CCOC(=O)c1c(C)[nH]c(C(=O)N/N=C/c2cc([N+](=O)[O-])ccc2O)c1C | -18.2% | -0.3% | -21.2 | -6.5 | -70.1* | 1.8%
O=C(N/N=C/c1cc([N+](=O)[O-])ccc1Cl)c1cnccn1 | -13.2% | -5.1% | -144.0* | 2.3 | -188.4* | 6.8%
O=C(Nc1nc(=O)c2ccccc2s1)c1ccc(F)cc1 | -32.9% | 4.7% | -7.9 | -21.3 | -29.6 | 0.9%
Cc1ccc(O)c(C2=Nc3ccccc3N=C(c3ccco3)C2)c1 | i | -7.9% | -4.6 | 29.3 | -17.9 | ?
Cc1ccc(NC(=O)CN2C(=O)S/C(=C\c3cc(C)n(C)c3C)C2=O)cc1 | i | -3.0% | -0.6 | -27.8 | -93.4* | 3.2%
O=C1C2CC=CCC2C(=O)N1c1ccc(NCCc2ccc(O)cc2)c([N+](=O)[O-])c1 (stereo unspecified) | -52.1% | 9.9% | -14.1 | -5.6 | -4.2 | -0.5%
COC(=O)c1sc(S(=O)(=O)Nc2c(C)nn(C)c2C)c(C(=O)OC)c1C | i | -0.2% | -6.7 | 7.9 | -25.9 | 1.0%
CC(C)CC(=O)NNC(=O)c1ccc(Cl)cc1 | 14.5% | 1.9% | -74.5* | 3.9 | 55.4 | -0.8%
O=C1c2cccc3cccc(c23)C(=O)N1CCN1CCN(CC(O)COCc2ccc(Cl)cc2)CC1 (stereo unspecified) | -17.4% | -6.3% | -7.3 | -36.1 | ? | 0.4%
Fc1ccccc1/C=N/n1c(C2CCCCC2)n[nH]c1=S | i | -6.2% | -7.4 | -12.2 | 3.3 | -0.3%
Cc1cccc(OC(C)C(=O)Nc2ccc(S(=O)(=O)N3CCCC3)cc2)c1 (stereo unspecified) | -41.7% | 0.9% | -10.6 | 5.0 | -188.4* | -1.8%
CC(C)CN1CCC(=O)N([C@H](COc2ccccc2)c2ccccc2)CC1 | i | -2.5% | -42.8 | / | -99.6* | 0.0%
Cc1cc(O)c(CN2CCN(c3ccc(F)cc3)CC2)c2oc(=O)cc(C)c12 | i | -3.0% | / | -9.8 | / | 25.1µM*
